Screening results (PubChem BioAssay)
Compounds with a hit are over-represented: about 1.6% of the library has one in this group of screens.
HTR5A inv ag: counter-screen for OPRM1-OPRD1 inverse agonists: human HTR5A inverse agonism; 340,000 compounds, 0.083% hits; HTR5A cell line, luminescence; P47898; inhibition, % at 9.3 µM; in the data active = inhibition mostly above about 23%, no sharp cut-off; inactive = mostly below about 18%;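 also: 0% = cells with DMSO and 100% = no-cell wells with DMSO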
PolyA inh: yeast polyadenylation inhibition | S. cerevisiae SKY197-pL101 polyadenylation reporter, beta-gal luminescence; efflux-impaired pdr1/pdr3 knockout yeast; score 100 = 6 SD above DMSO | activity score, % at 12 µM | 300,000 compounds, 0.02% hits;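 active = lowest replicate activity score at least 50, where 100 means six control SD above control mean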;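 also: yeast exposed to compound for 9 h at 30 °C; higher score means more reporter readthrough which indicates perturbed polyadenylation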
OPRM1-OPRD1 inv: mu-delta opioid heterodimer inverse agonism; P35372+P41143; cell-based MOR-DOR heterodimer luminescence; inhibition, % at 9.3 µM; 340,000 compounds, 0.21% hits; in the data active = inhibition above about 22%, passing the limit was not always enough;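 also: 0% = cells with DMSO and 100% = wells without cells with DMSO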
Target sequence (P35372 whole entry, looked up): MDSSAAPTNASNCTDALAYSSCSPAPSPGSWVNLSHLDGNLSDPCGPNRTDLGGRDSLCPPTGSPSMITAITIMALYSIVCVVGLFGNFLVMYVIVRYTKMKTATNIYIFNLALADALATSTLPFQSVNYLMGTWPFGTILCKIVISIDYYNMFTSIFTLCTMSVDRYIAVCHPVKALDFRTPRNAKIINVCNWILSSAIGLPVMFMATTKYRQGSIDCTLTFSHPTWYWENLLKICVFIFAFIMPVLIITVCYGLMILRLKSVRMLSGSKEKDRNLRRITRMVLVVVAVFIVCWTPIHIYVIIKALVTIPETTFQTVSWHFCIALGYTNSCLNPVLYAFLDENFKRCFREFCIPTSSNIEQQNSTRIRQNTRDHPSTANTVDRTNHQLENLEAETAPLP
Target sequence (P41143 whole entry, looked up): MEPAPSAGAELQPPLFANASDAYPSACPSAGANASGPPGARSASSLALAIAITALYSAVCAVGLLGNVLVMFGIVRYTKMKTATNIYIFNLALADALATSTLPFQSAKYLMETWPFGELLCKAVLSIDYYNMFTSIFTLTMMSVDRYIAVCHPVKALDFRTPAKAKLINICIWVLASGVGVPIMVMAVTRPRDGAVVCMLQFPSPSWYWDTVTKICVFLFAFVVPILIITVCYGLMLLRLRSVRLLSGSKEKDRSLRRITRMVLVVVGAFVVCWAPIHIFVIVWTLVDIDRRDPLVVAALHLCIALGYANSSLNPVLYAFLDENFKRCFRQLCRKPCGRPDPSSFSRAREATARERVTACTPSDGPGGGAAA
HTR5A ag: HTR5A agonism, opioid heterodimer counter-screen | P47898 | HTR5A agonist assay, luminescence, cell-based | activation, % at 9.3 µM | 340,000 compounds, 0.61% hits | AID 504692; in the data active = activation mostly above about 9.5%, no sharp cut-off; inactive = mostly below about 7.6%;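 also: 0% = cells with vehicle only and 100% = reference agonist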
OPRM1-OPRD1 ag: agonists of human mu-delta opioid receptor heterodimerization | activation, % at 9.3 µM | P35372+P41143 | cells, OPRM1-OPRD1 heterodimerization, luminescence | 340,000 compounds, 0.3% hits;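 also: 0% = vehicle-treated cells and 100% = reference agonist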
NALP1 yeast inh: inhibitors of NALP1 inflammasome in yeast; AID 2071; S. cerevisiae NALP1/ASC/caspase-1 growth, X-gal OD620, 72 h; inhibition, % at 10 µM; 280,000 compounds, 0.61% hits; in the data active = inhibition mostly above about 24%, no sharp cut-off; inactive = mostly below about 32%
MOR-DOR ag conf: OPRM1-OPRD1 heterodimer agonism, confirmation; shares compounds with OPRM1-OPRD1 ag; cells, MOR-DOR heterodimerization, luminescence complementation; activation, % at 9.3 µM; 830 compounds, 45% hits; AID 504904;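 also: 0% = vehicle-treated cells and 100% = reference agonist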
HTR5A ag counter: activates human HTR5A in OPRM1-OPRD1 agonist counter-screen; HTR5A agonist counterscreen, cell luminescence; activation, % at 9.3 µM; shares compounds with OPRM1-OPRD1 ag; 830 compounds, 8% hits; in the data active = activation above about 17%;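 also: 0% = vehicle-treated cells and 100% = reference agonist response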
An asterisk follows results filed as active; i = inactive; ? = inconclusive; / = not tested or not shown. Rule as the data show it, unless noted: active = activation above about 18%; inactive = the rest.

SMILES	HTR5A inv ag	PolyA inh	OPRM1-OPRD1 inv	HTR5A ag	OPRM1-OPRD1 ag	NALP1 yeast inh	MOR-DOR ag conf	HTR5A ag counter
Cc1ccc(NC(=O)CSc2nc(=O)cc(N)n2-c2ccccc2)cc1	23	10	-2	-2	0	3	/	/
C/C(=N\NC(=O)c1cccc(S(=O)(=O)N2CCOCC2)c1)c1ccc(O)cc1	-19	/	i	8	219*	/	-1	2
CC(C)CC(/C(O)=C(\C#N)c1nc2ccccc2[nH]1)N1C(=O)c2ccccc2C1=O (stereo unspecified)	-12	25	-141	2	31*	9	30*	4
Cc1ccc(C)c(-n2cc(CNCCCn3cccn3)c(-c3ccccc3)n2)c1	5	2	i	-8	243*	12	218*	-1
O=C(c1ccccn1)N(Cc1cccs1)C1(C(=O)NC2CCCCC2)CCCCC1	9	7	-132	-3	28*	11	0	3
CCCCCCCCCCOC(=O)Cn1c(COc2ccccc2C)[n+](C)c2ccccc21	-48	4	-134	13*	28*	1	35*	14
COC1=CC(=O)c2c(ccc3ncnc(N)c23)C1=O	-12	/	-180	3	41*	/	1	1
Cc1cc(C)nc(/N=C(\N)Nc2ccc(OCc3ccccc3)cc2)n1	11	-10	-9	-4	2	-5	/	/
CN1C2C=C(N(CCc3c[nH]c4ccccc34)C(=O)c3ccc(Cl)cc3)CC1CC2 (stereo unspecified)	-9	-10	i	0	100*	4	138*	6
O=C(COC(=O)CC1CCCC1)Nc1cccc(F)c1	7	/	i	-3	323*	/	-2	0
CCOc1ccc2nc(NC3=NC(c4ccc(OC)cc4)CC(=O)N3)nc(C)c2c1 (stereo unspecified)	-25	5	-77	6	13	4	/	/
O=C(CN1C(=O)NC2(CCOc3ccccc32)C1=O)NCCc1ccccc1 (stereo unspecified)	8	/	-2	-3	1	/	/	/
O=C(CNC(=O)c1ccccc1Br)N/N=C/c1cc(Br)ccc1O	-7	10	6	3	-1	5	/	/
Cc1ccc(/C([O-])=C(/C(=S)Nc2ccc(SC(F)F)cc2)[n+]2ccccc2)cc1[N+](=O)[O-]	-19	-24	-118	-3	24*	18	0	7
CC(C)(C)OC(=O)NNC(=O)Nc1ccccc1C(F)(F)F	-6	12	13	2	-2	17	/	/
CN(C)C1(CNC(=O)CC(NC(=O)c2ccccc2Cl)c2ccccc2)CCCCC1 (stereo unspecified)	-12	13	-116	4	22*	6	5	2
c1ccc2c(CC3=NCCN3)cccc2c1	-13	-8	3	4	-1	20	/	/
CCCCCCCCCCOC(=O)Cn1c(COc2ccc(Cl)cc2)[n+](C)c2ccccc21	-23	-33	-94	6	18*	61*	24*	0
CCOc1ccc2nc(NCCNC(=O)Nc3ccccc3)c(C#N)cc2c1	-12	17	-289	3	50*	-10	29*	7
Cc1ccc2nc(-c3ccc(SCC(=O)Nc4nnc(C)s4)nc3)[nH]c2c1	-31	?	-145	12	24*	22	0	0
O=C(COc1ccccc1[N+](=O)[O-])Nc1ccc2c(c1)CCC2	-7	/	-11	2	3	/	/	/
COc1ccc(N2CCN(CCNC(=O)Nc3ccc(C)c(Cl)c3)CC2)cc1	-5	-9	-7	1	1	12	/	/
O/N=C1\CCCc2ccccc21	2	-13	13	-1	-2	2	/	/
CON(C)S(=O)(=O)c1cccc(C(=O)N(CC(=O)Nc2ccccc2C(F)(F)F)Cc2ccco2)c1	-15	/	7	6	-2	/	/	/
Cc1ccc(SCC(=O)Nc2ccc(-c3nc4ccccc4[nH]3)cc2)cc1	-27	-6	-206	10	34*	7	29*	9
SMILES	HTR5A inv ag	PolyA inh	OPRM1-OPRD1 inv	HTR5A ag	OPRM1-OPRD1 ag	NALP1 yeast inh	MOR-DOR ag conf	HTR5A ag counter
O=C(CNC(=O)c1ccco1)OCC(=O)c1ccc([N+](=O)[O-])cc1	6	-17	11	-2	-2	20	/	/
CCOC(=O)c1c(C)[nH]c(C(=O)OC/C(O)=C(\C#N)c2nc3ccccc3[nH]2)c1C	-19	/	-196	9.9*	32*	-5	41*	5
Cc1ccccc1OCc1nc(-c2ccc(NC(=O)c3ccc4c(c3)OCO4)cc2)no1	-26	-1	-88	10	21*	11	1	2
O=C(CCNC(=O)C1CCN(S(=O)(=O)c2ccc(F)cc2)CC1)NCCc1ccc(Cl)cc1	-6	30	6	3	-1	-8	/	/
COc1ccc(NC(=O)CCCN2C(=O)CN(C)C2=O)cc1Cl	2	/	8	-1	-2	/	/	/
CCc1ccc(NC(=O)N(CCCN2CCOCC2)Cc2cccs2)cc1	-25	-5	-202	9	34*	17	47*	-4
N#CCCNS(=O)(=O)c1ccc(C(=O)OCCCOC(=O)c2ccc(S(=O)(=O)NCCC#N)cc2)cc1	3	5	18	4	-3	6	/	/
CCOC(=O)c1c(NC(=O)CN2CCN(S(=O)(=O)c3cc(Cl)ccc3Cl)CC2)sc(C(=O)N(C)C)c1C	4	/	-96	-1	18*	/	12	-1
COc1cccc2cc(C(=O)NCCc3c[nH]c4ccccc34)c(=O)oc12	-16	-10	-14	6	2	3	/	/
Cc1ccc(C2c3c(C)nn(-c4ccc([N+](=O)[O-])cc4)c3N=C3C(=O)Nc4ccccc4N32)cc1 (stereo unspecified)	/	-24	/	/	/	4	/	/
S=c1[nH]c(-c2ccccc2)cn1/N=C/c1ccccc1Br	-11	-18	-23	4	4	3	/	/
O=C(CCC1CCCC1)NNC(=O)c1ccccc1O	-4	4	3	2	0	/	/	/
CCn1c(=O)cc(SCC(=O)N2CCN(Cc3ccc4c(c3)OCO4)CC2)c2ccccc21	-4	1	-17	-1	3	5	/	/
CC1(C(=O)OCC(=O)c2c[nH]c3ccccc23)CC1(Cl)Cl (stereo unspecified)	-12	-9	-10	-1	2	-8	/	/
COc1ccc(CNc2nc3nc(C)cc(C)n3n2)cc1OC	0	14	13	4	-3	/	/	/
COc1cc(C(=O)NCC(c2cccs2)N(C)C)cc(Cl)c1OC(C)C (stereo unspecified)	4	-4	-244	-2	48*	32	4	-1
COC(=O)CC1(C(=O)OC)Oc2ccc(Br)cc2C(=O)N1c1ccc(Br)cc1Cl (stereo unspecified)	0	-5	-244	-3	46*	-3	2	8
Cc1ccccc1N(CC(=O)N/N=C/c1ccc(F)cc1)C(=O)c1ccccc1	-12	8	-158	8	30*	21	46*	2
